The panel holds about 83,000 compounds, 20% with a hit somewhere; the sample as a whole holds those more often.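 The test compound was applied at a single concentration to cells in 96-well plates for 48 hours, and percent growth was recorded.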 The source made the active and inactive calls. How the source made its calls: active means growth percent below 10; inactive means the rest.

The subject of the first experiment is NCI/ADR-RES ovarian. Description: NCI-60 one-dose screen, 48 h (100 = growth as untreated, 0 = no growth, -100 = all killed). As to conditions: 10 µM.
Consider `C/C(=C\c1ccc(O)cc1O)c1ccc2ccc(O)cc2[o+]1`, for which the growth is 22.1% (inactive). Still for that read-out and setting: the figure for `CCCCOc1ccc(Nc2nc3ccccc3nc2Nc2ccc(OCCCC)cc2)cc1` is 94.3% (inactive); for `Nc1nc(Nc2ccc(Cl)cc2)nn1Cc1cccc(Br)c1` it is 25.7% (inactive); for `O=C(CSc1nnc(-c2c[nH]c3ccccc23)n1-c1ccccc1)c1ccc(Br)cc1` it is 26.3% (inactive).

Consider `COC(=O)c1c(C(=O)OC)c2n(c1C)[C@@H]([C@@H](C)[C@H]1CC[C@H]3[C@@H]4CCC5=CC(=O)CC[C@]5(C)[C@H]4CC[C@]13C)SC2`, for which the growth is 7.08% (active). In the case of `COc1ccc(C(=O)/C=C/c2cc(C(F)(F)F)cc(C(F)(F)F)c2)cc1S(N)(=O)=O`, the growth is -34% (active). On to `CCCn1c(O)c(N=Nc2nc(-c3cc4ccccc4oc3=O)cs2)c2cc(Br)ccc21`, for which the growth is 95.4% (inactive). On to `O/N=C(\CSc1nnc(-c2c[nH]c3ccccc23)n1-c1ccccc1)c1ccc(Br)cc1`, for which the growth is -73.9% (active). The same measure, in the same setting: the figure for `CC(=O)Oc1ccccc1C(=O)Oc1ccc(C(=O)/C=C/c2ccncc2)cc1` is 63.5% (inactive). `COc1cc2c3c(n(CCCn4ccnc4)c(=O)c2cc1OC)-c1nc2c(cc1C3=O)OCO2`: the growth was 84.2% (inactive). As for `O=S(=O)(Nc1ncccn1)c1ccc(-n2c(-c3ccc(Br)cc3)nc(-c3ccccc3)c2-c2ccccc2)cc1`, the growth was 33.6% (inactive). `COc1ccc(-c2cc(C(=O)N=Nc3c(O)[nH]c4ccc(Br)cc34)c3ccccc3n2)cc1`: the growth is 43.2% (inactive). Regarding `CCOC(=O)CNC(=O)CN(Cc1ccccc1)C(=O)[C@@]1(C)CCC[C@]2(C)[C@H]3CC4C(C(C)C)=C[C@]3(CC[C@H]21)[C@@H]1C(=O)CCC(=O)[C@H]41`, the growth is 47.9% (inactive). Consider `CC1(c2ccccc2)NC(=O)N(CC(=O)Nc2ccc(C(=O)/C=C/C=C/c3ccccc3)cc2)C1=O` (centres undefined), for which the growth was 82.7% (inactive). As for `O=c1c2ccccc2nc(COc2ccccc2)n1/N=C/c1ccc(F)cc1`, the growth was 90.8% (inactive). With `COc1ccc(-c2cc(-c3cc(C(=O)c4ccccc4)n4ccc(C)cc34)nc(N)c2C#N)cc1`, the growth is 43.6% (inactive).

For `COc1cc(C2CC(c3ccc(C)cc3)=Nc3c(N)nc(N)nc3N2)ccc1Oc1nc(Nc2ccc(F)cc2)nc(N(C)C)n1` (centres undefined), the growth is 51.7% (inactive). `O=C(Nc1cccc(C(F)(F)F)c1)c1cncc(C#Cc2cnc3ccc(N4CCOCC4)nn23)c1`: the growth is -24% (active). On to `CC(=O)Nc1ccc(-c2cn(-c3cccc(C(=O)Nc4ccc(F)c(C(F)(F)F)c4)c3)nn2)cn1`, for which the growth was 86.3% (inactive). As for `CN(C(=O)c1ccc(C(F)(F)F)cc1C(F)(F)F)c1sc2c(c1C#N)CCC(=O)C2`, the growth was 55% (inactive). Consider `C#CCNC(=O)CCC(=O)OC[C@]12CC[C@@H](C(=C)C)[C@@H]1C1CC[C@@H]3[C@@]4(C)CCCNC(C)(C)[C@@H]4CC[C@@]3(C)[C@]1(C)CC2` (some centres undefined), for which the growth is -75.1% (active).

`COc1ccc2[nH]cc(/C=N/Nc3ccc(Br)cn3)c2c1`: the growth is 7.9% (active). In the case of `[2H]C([2H])([2H])Oc1ccc2ncc(C#Cc3cncc(C(=O)Nc4ccc(CN5CCN(C)CC5)c(C(F)(F)F)c4)c3)n2n1`, the growth is -68% (active). For the compound `O=c1cc(-c2ccccc2)oc2cc(OCCCCNCc3ccccc3)cc(O)c12`, the growth was -68.4% (active). Regarding `O=c1[nH]c2ccccc2cc1CSc1ccc(Nc2nccc(-c3ccc(C(F)(F)F)cc3)n2)cc1`, the growth was 11.9% (inactive).

`CN(C)c1ccc(/C=C/c2nc3ccccc3c(=O)n2CC(=O)Nc2ccccc2)cc1`: the growth is 30.4% (inactive). Still for that read-out and setting: the figure for `Cc1ccc(-c2nc(Nc3ccc(C)c(S(N)(=O)=O)c3)c3ccccc3n2)cc1` is 60.3% (inactive).

The test system of a further experiment is T-47D breast. The experiment is described as above. The following applies: 10 µM.
As to `COc1cc(/C=C/C(=O)c2ccc(C(F)(F)F)cc2)ccc1Oc1nc(Nc2ccc(F)cc2)nc(N(C)C)n1`, the growth was 44.6% (inactive).

`Cc1ccc(/C=C/C(=O)c2ccc(NC(=O)CSc3nnc(-c4c[nH]c5ccccc45)n3-c3ccccc3)cc2)c(C)c1`: the growth is 36.9% (inactive). Turning to `COc1ccc(/C=C/C(=O)c2ccc(S(=O)(=O)NCCNc3nc(Nc4ccc(F)cc4)nc(N(C)C)n3)cc2)cc1`, the growth is 18.4% (inactive). Regarding `N#Cc1c(-c2ccc(Cl)cc2)cc(-c2ccccc2)nc1OCc1ccccc1`, the growth is 52.3% (inactive).

As for `Nc1nnc(-c2c[nH]c3ncccc23)c(-c2c[nH]c3ccc(Br)cc23)n1`, the growth was 22.4% (inactive).

Turning to `CC(=O)OC[C@@]1(C)C2CC[C@]3(C)C(CC=C4C5CC(C)(C)CC[C@]5(C(=O)Nc5ccccc5)CC[C@]43C)[C@@]2(C)C[C@@H](OC(C)=O)[C@@H]1OC(C)=O` (some centres undefined), the growth was 15.3% (inactive). As to `O=C(CSc1nnc(-c2c[nH]c3ccccc23)n1-c1ccccc1)Nc1ccc(C(=O)/C=C/c2cccc([N+](=O)[O-])c2)cc1`, the growth was 57.5% (inactive). In the case of `C/C(=C\c1ccc(O)cc1O)c1ccc2ccc(O)cc2[o+]1`, the growth was 56% (inactive).

With `CCCCOc1ccc(Nc2nc3ccccc3nc2Nc2ccc(OCCCC)cc2)cc1`, the growth is 79% (inactive). Turning to `Nc1nc(Nc2ccc(Cl)cc2)nn1Cc1cccc(Br)c1`, the growth is 19.3% (inactive). The same measure, in the same setting: the figure for `COc1ccc(/C=N/N=C(\C)c2ccc3c(c2)Nc2ccccc2S3)cc1O` is 21.5% (inactive); for `O=C(CSc1nnc(-c2c[nH]c3ccccc23)n1-c1ccccc1)c1ccc(Br)cc1` it is 22% (inactive). For the compound `COC(=O)c1c(C(=O)OC)c2n(c1C)[C@@H]([C@@H](C)[C@H]1CC[C@H]3[C@@H]4CCC5=CC(=O)CC[C@]5(C)[C@H]4CC[C@]13C)SC2`, the growth is 4.62% (active). As to `COc1ccc(C(=O)/C=C/c2cc(C(F)(F)F)cc(C(F)(F)F)c2)cc1S(N)(=O)=O`, the growth was -59.8% (active). Same read-out and setting: the figure for `CCCn1c(O)c(N=Nc2nc(-c3cc4ccccc4oc3=O)cs2)c2cc(Br)ccc21` is 98.8% (inactive); for `O/N=C(\CSc1nnc(-c2c[nH]c3ccccc23)n1-c1ccccc1)c1ccc(Br)cc1` it is 5.96% (active); for `CC(=O)Oc1ccccc1C(=O)Oc1ccc(C(=O)/C=C/c2ccncc2)cc1` it is 54.9% (inactive). For the compound `CC(=O)C1=C(C)NC(SCC(=O)Nc2ccc(S(=O)(=O)Nc3cc(C)on3)cc2)=NC1c1ccccc1` (centres undefined), the growth is 99.3% (inactive).

`COc1cc2c3c(n(CCCn4ccnc4)c(=O)c2cc1OC)-c1nc2c(cc1C3=O)OCO2`: the growth is 21.8% (inactive).

For `O=S(=O)(Nc1ncccn1)c1ccc(-n2c(-c3ccc(Br)cc3)nc(-c3ccccc3)c2-c2ccccc2)cc1`, the growth is 2.77% (active). Regarding `COc1ccc(-c2cc(C(=O)N=Nc3c(O)[nH]c4ccc(Br)cc34)c3ccccc3n2)cc1`, the growth is 58.4% (inactive). In the case of `CCOC(=O)CNC(=O)CN(Cc1ccccc1)C(=O)[C@@]1(C)CCC[C@]2(C)[C@H]3CC4C(C(C)C)=C[C@]3(CC[C@H]21)[C@@H]1C(=O)CCC(=O)[C@H]41`, the growth is 52.2% (inactive). In the case of `CC1(c2ccccc2)NC(=O)N(CC(=O)Nc2ccc(C(=O)/C=C/C=C/c3ccccc3)cc2)C1=O` (centres undefined), the growth is 17% (inactive). With `O=c1c2ccccc2nc(COc2ccccc2)n1/N=C/c1ccc(F)cc1`, the growth was 57.4% (inactive).

`COc1ccc(-c2cc(-c3cc(C(=O)c4ccccc4)n4ccc(C)cc34)nc(N)c2C#N)cc1`: the growth is 65.1% (inactive). In the case of `COc1cc(C2CC(c3ccc(C)cc3)=Nc3c(N)nc(N)nc3N2)ccc1Oc1nc(Nc2ccc(F)cc2)nc(N(C)C)n1` (centres undefined), the growth is 64.5% (inactive). `O=C(Nc1cccc(C(F)(F)F)c1)c1cncc(C#Cc2cnc3ccc(N4CCOCC4)nn23)c1`: the growth was 1.64% (active). For `CC(=O)Nc1ccc(-c2cn(-c3cccc(C(=O)Nc4ccc(F)c(C(F)(F)F)c4)c3)nn2)cn1`, the growth was 88.2% (inactive). `CN(C(=O)c1ccc(C(F)(F)F)cc1C(F)(F)F)c1sc2c(c1C#N)CCC(=O)C2`: the growth is 1.04% (active). `C#CCNC(=O)CCC(=O)OC[C@]12CC[C@@H](C(=C)C)[C@@H]1C1CC[C@@H]3[C@@]4(C)CCCNC(C)(C)[C@@H]4CC[C@@]3(C)[C@]1(C)CC2` (some centres undefined): the growth was 10.9% (inactive).

Consider `COc1ccc2[nH]cc(/C=N/Nc3ccc(Br)cn3)c2c1`, for which the growth was 22.3% (inactive). Turning to `[2H]C([2H])([2H])Oc1ccc2ncc(C#Cc3cncc(C(=O)Nc4ccc(CN5CCN(C)CC5)c(C(F)(F)F)c4)c3)n2n1`, the growth was -24.5% (active).

For the compound `COc1ccc(CN2[C@H](C(=O)NCc3ccc(C(=O)NO)cc3)Cc3c([nH]c4ccccc34)[C@H]2C2CC2)cc1`, the growth is 40.4% (inactive). Consider `O=c1cc(-c2ccccc2)oc2cc(OCCCCNCc3ccccc3)cc(O)c12`, for which the growth was -70.7% (active). On the same count and under the same terms, the figure for `O=c1[nH]c2ccccc2cc1CSc1ccc(Nc2nccc(-c3ccc(C(F)(F)F)cc3)n2)cc1` is 18.8% (inactive); for `CN(C)c1ccc(/C=C/c2nc3ccccc3c(=O)n2CC(=O)Nc2ccccc2)cc1` it is 49.3% (inactive); for `Cc1ccc(-c2nc(Nc3ccc(C)c(S(N)(=O)=O)c3)c3ccccc3n2)cc1` it is 84.2% (inactive).

Values taken from PubChem BioAssay (NCI).
